# Experimental data as given in PubChem BioAssay (NCI).
# This is part of a sample that, as a whole, favours compounds with a hit. Of some 83,000 tested, about 20% had one in any assay.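 Results are percent growth after 48 hours of single-concentration exposure. 100 means growth as in untreated cells, lower positive values show inhibition; negative values down to -100 show cell death.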 Values without a mark were called inactive. Activity calls are given as the source filed them. Rule for the calls: active = growth percent below 10; inactive = the rest.
# How the values were obtained:
# Assay in all cases: NCI-60 one-dose screen, 48 h (100 = growth as untreated, 0 = no growth, -100 = all killed)
# Conditions in all cases: 10 µM unless noted
# [1] = test system: NCI-H23 lung
# [2] = test system: NCI-H226 lung
# [3] = test system: NCI-H322M lung
# [4] = test system: HOP-62 NSCLC
# [5] = test system: NCI-H460 lung
# [6] = test system: HOP-92 NSCLC
# [7] = test system: NCI-H522 lung
# [8] = test system: A549/ATCC NSCLC
# [9] = test system: 786-0 renal
# [10] = test system: COLO 205 colon
# [11] = test system: DU-145 prostate
# [12] = test system: K-562 leukemia
# [13] = test system: MALME-3M melanoma
# [14] = test system: MDA-MB-231 breast
# [15] = test system: RXF 393 renal
# [16] = test system: SF-268 CNS
# [17] = test system: SF-295 CNS
# [18] = test system: SF-539 CNS
# [19] = test system: UACC-257 melanoma
# [20] = test system: M14 melanoma
SMILES,growth [1],growth [2],growth [3],growth [4],growth [5],growth [6],growth [7],growth [8],growth [9],growth [10],growth [11],growth [12],growth [13],growth [14],growth [15],growth [16],growth [17],growth [18],growth [19],growth [20]
Cc1ccc(NC(=S)NNC(=S)NNc2ccccc2)cc1C,99.9%,99.7%,85.5%,106%,96.3%,55.4%,86.3%,101%,114%,107%,77.9%,8.18% (active),102%,104%,96.3%,55.1%,109%,103%,98.6%,115%
COc1cc(-c2nc(SCCC(C)C)nc(Nc3ccccc3Cl)c2C#N)cc(OC)c1OC,101%,102%,100%,110%,97.7%,91%,84.5%,92.1%,92.4%,109%,97.7%,95.1%,105%,81.5%,117%,85.7%,100%,95.6%,127%,96.6%
COc1ccc(OC)c(-c2c(C#N)c(-c3cccs3)nc3c2c(-c2ccccc2)nn3-c2ccccc2)c1,105%,102%,110%,105%,101%,106%,87.8%,101%,103%,110%,111%,106%,106%,105%,109%,97.4%,101%,93.5%,105%,105%
CN1CCN(Cc2ccc3c(NNC(=O)c4ccccc4)nc4cc(F)ccc4n23)CC1,29.9%,12.6%,28.2%,24.1%,3.88% (active),50.7%,28%,14.8%,26.4%,19.5%,27.1%,13.6%,23.5%,43.2%,39%,19.9%,16.2%,10.8%,11.8%,3.61% (active)
CC1(C)CC2=C3C=C[C@@H]4[C@@]5(C)CCC(=O)C(C)(C)[C@@H]5CC[C@@]4(C)[C@]3(C)CC[C@@]2(C(=O)O)CC1=O,71.6%,53%,59.7%,76%,76.7%,25.8%,65.1%,48.3%,31.7%,68.6%,97.2%,92.1%,39.1%,75.3%,54.8%,53.3%,75.3%,65.7%,43.2%,46.8%
CC(=O)OC[C@]12CCC(C)(C)C[C@H]1[C@@]1(O)[C@H](O)C[C@@H]3[C@@]4(C)CCCNC(C)(C)[C@@H]4CC[C@@]3(C)[C@]1(C)CC2,106%,102%,98.1%,107%,110%,112%,93.6%,106%,101%,117%,111%,106%,106%,103%,117%,106%,102%,103%,101%,92.4%
CN(Cc1ccc(C(F)(F)F)cc1)CC(O)C(=O)Nc1ccc(Cl)cc1 (stereo not given),-50.9% (active),51.8%,42.4%,-37.8% (active),18.3%,-0.362% (active),-51.4% (active),19.6%,-48.4% (active),-68.6% (active),-51.4% (active),-36% (active),12.8%,26%,12.9%,31.9%,-69.5% (active),21.9%,1.78% (active),-49.8% (active)
C1=CN2CC(c3ccccc3)=NNC2c2ccccc21 (stereo not given),76.1%,63.3%,86.1%,72.4%,98%,76.7%,75.5%,95.1%,99.3%,113%,113%,48.6%,80.4%,63.4%,90%,106%,104%,92.6%,97.1%,94.1%
Cn1cc(-c2csc(-c3ccc(Cl)cc3)n2)c2cccnc21,-49.3% [100 µM] (active),-14.3% [100 µM] (active),-8.35% [100 µM] (active),-53.7% [100 µM] (active),-16.4% [100 µM] (active),-69.2% [100 µM] (active),9.55% [100 µM] (active),9.96% [100 µM] (active),-61.4% [100 µM] (active),-65.8% [100 µM] (active),-70.5% [100 µM] (active),3.35% [100 µM] (active),-9.47% [100 µM] (active),-46.5% [100 µM] (active),-7.46% [100 µM] (active),-33.6% [100 µM] (active),-20.3% [100 µM] (active),-63.8% [100 µM] (active),-35.6% [100 µM] (active),-62.3% [100 µM] (active)
N#CC1C=CN(CC(N)=O)c2ccc3cccnc3c21 (stereo not given),94.7%,87.5%,97.3%,95.2%,103%,98.3%,85.6%,88.9%,98.3%,80.3%,108%,94.7%,97.5%,95.5%,114%,105%,103%,99.1%,89%,97.7%
N#C/C(=C\c1ccc(Br)cc1)n1nnc2ccc(F)cc21,16%,2.99% (active),9.42% (active),31.4%,-35.9% (active),36.7%,-18.2% (active),16.6%,-73.8% (active),-12.9% (active),15.3%,3.46% (active),-22.6% (active),-11.4% (active),-41% (active),42.5%,44%,-24.3% (active),6.2% (active),-42.3% (active)
O=C(O)c1[nH]c(=O)[nH]c(=O)c1[N+](=O)[O-],109%,108%,119%,104%,115%,88%,138%,106%,106%,112%,134%,89.7%,124%,110%,113%,117%,104%,103%,97.7%,110%
CCOC(=O)CSc1ncnc2c1c(-c1ccccc1)c(-c1ccccc1)n2-c1ccc(C)cc1,75%,77.8%,94.4%,64.8%,76.6%,49.4%,47.3%,72.5%,80.9%,63.7%,74.4%,38%,62.1%,85.7%,105%,86.2%,76.2%,86.2%,51.9%,75.6%
Cc1ccc(-c2csc(NC(=O)CN3CCN(c4cc5c(cc4F)c(=O)c(C(=O)O)cn5C4CC4)CC3)n2)cc1,4.26% (active),28.6%,12.4%,11.2%,14.4%,-16.4% (active),-11.7% (active),3.47% (active),22.6%,-17.6% (active),13.1%,9.66% (active),-2.34% (active),6.47% (active),27.2%,23.2%,-2.97% (active),23.7%,-12.9% (active),23%
O=C(CSc1nc2ccc([N+](=O)[O-])cc2[nH]1)Nc1ccc(F)cc1,40.4%,48.9%,86.5%,105%,56.8%,-6.84% (active),30.1%,58.2%,62.7%,68.3%,66.8%,42.1%,36.3%,80.3%,87.8%,68.8%,52.1%,79.8%,44.5%,59.9%
CCOC(=O)C(=Cc1cccc(Br)c1)C(=O)OCC,17.7%,45.2%,65.5%,85.1%,68.2%,12.9%,23.9%,41.8%,47.4%,46.6%,4.57% (active),21.3%,73.1%,38.1%,40.3%,25.7%,97%,4.36% (active),35%,32.9%
COc1ccc(NC(=O)c2sc3nc(C)c(C(=O)/C=C/c4cccc(OC)c4)cc3c2N)cc1,54.6%,71.8%,18%,61.8%,-7.38% (active),90.9%,39.2%,13.2%,10.9%,45.9%,21.9%,12.7%,94.1%,53.2%,-11.4% (active),34.4%,26.9%,71.2%,87.9%,70.3%
COc1ccc(-c2cc(-c3ccc(Cl)cc3)c(C#N)c(=O)n2CCCCC(=O)Nc2ccccc2N)cc1,63.4%,55.3%,63.8%,64.1%,37.6%,-3.51% (active),48.6%,43.8%,68.8%,20.2%,59.9%,24.8%,59.3%,39.3%,14.2%,65.5%,-14.5% (active),73.9%,44.7%,-7.3% (active)
COC(=O)[C@]1(C)CCC[C@]2(C)[C@H]3C[C@H]4C(C(C)C)=C[C@]3(CC[C@H]21)[C@H]1[C@@H]4[C@@H](OCCC#N)CC[C@@H]1OCCC#N,46.3%,46.1%,98.6%,75.3%,33.3%,26.2%,28.4%,37.4%,37.3%,11.9%,57%,26.8%,61.9%,47.3%,-10.5% (active),47.9%,30%,59.7%,37.8%,40.7%
CCN(CC)CCOc1ccc(-c2c(-c3ccccc3)c(=O)oc3ccccc23)cc1,94.8%,82.7%,110%,95.5%,95.8%,84.3%,71.6%,92%,85%,81.2%,121%,92.1%,87.2%,88.7%,71.9%,87.4%,104%,92.6%,86.3%,88.2%
CC(C)n1cnc2c(=S)nc[nH]c21,114%,107%,112%,108%,111%,103%,105%,126%,113%,114%,111%,69.9%,156%,118%,121%,101%,90.1%,99.6%,120%,109%
Cc1ccc(S(=O)(=O)N2CCCC2CO)cc1 (stereo not given),84.9%,99.9%,93.6%,188%,99.9%,76.9%,90.7%,103%,100%,103%,104%,114%,83.8%,100%,103%,101%,112%,94.4%,107%,95.1%
CCOC(=O)c1cc2c(=O)oc3ccccc3c2oc1=O,112%,101%,100%,120%,111%,49.4%,92.1%,105%,111%,129%,116%,122%,105%,101%,99.8%,108%,110%,100%,105%,118%
CCn1c(=S)sc2c(Nc3ccc(F)cc3)nc(-c3cccnc3)nc21,66.2%,75.2%,76.5%,47.6%,64.5%,18.4%,40.5%,48.7%,20.5%,72.5%,77.5%,77.1%,83.9%,75%,78.6%,56.4%,50.6%,41.5%,78.9%,74.1%
CN(C)c1ccc(/C=C/C(=O)c2ccc(-n3cc(CN4CCN(c5cc6c(cc5F)c(=O)c(C(=O)O)cn6C5CC5)CC4)nn3)cc2)cc1,80.3%,81.7%,77.5%,67.3%,32.5%,50.3%,48.5%,82.2%,33.2%,105%,51.7%,21.9%,89.2%,65.3%,45%,35.7%,81.2%,27.9%,88.3%,60.9%
Cn1ccnc1C(=O)C(=O)Nc1ccc(CC(=O)Nc2ccccc2)cc1,104%,96.4%,102%,107%,102%,103%,99.5%,108%,104%,109%,104%,111%,101%,109%,102%,96.7%,106%,99.4%,110%,104%
CC1(C)CC[C@]2(c3nnc(-c4ccncc4)o3)CC[C@H]3C(=CC[C@H]4[C@@]3(C)CC[C@H]3C(C)(C)C(=O)CC[C@]43C)[C@@H]2C1,71.7%,60.6%,94.4%,85.7%,40.4%,76%,64.2%,73.9%,66.3%,67.9%,86.3%,40.8%,86.9%,72.8%,79%,81.4%,89.7%,76.3%,70.6%,84%
COC(=O)c1c2c(c(C)[n+]([O-])c1C)C(=O)C(NCc1ccc(Cl)cc1)=CC2=O,59%,92.6%,64.3%,78.2%,51.8%,107%,42%,66.9%,74%,9.79% (active),86.6%,28.7%,-75.4% (active),48.7%,86.6%,76.8%,87.6%,85.3%,17.8%,39.6%
N#Cc1nn(-c2cc(=O)[nH]c3ccc(Cl)cc23)c(N)c1C#N,104%,99.4%,91.9%,87.2%,114%,-79.6% (active),87.1%,98.3%,93.4%,100%,118%,-43.9% (active),91.9%,108%,107%,113%,97.6%,96%,87%,93.7%
CCOC(=O)c1cn2ncnc(Oc3ccc(NC(=O)NC4CCCCC4)c(Cl)c3)c2c1C,68.8%,92.6%,85.2%,79.9%,96.4%,86.8%,67.1%,58.7%,81.6%,96.9%,96%,82.6%,58%,58.2%,83.8%,84.9%,96.7%,51.2%,90%,83.9%
